Bioassay records (PubChem)
Pin1 inhibitor: human Pin1 inhibition; 390,000 compounds, 0.009% hits; AID 504891; Potency, µM (titrated, usually from 115 µM), for the others: at the highest dose activity, negative = inhibition, most hits filed as inhibitors; Pin1 FP peptide displacement, HiFluor488, 10 min; Q13526; active = well fitted inhibition curve with a large enough effect in the polarisation, with a control signal flat, not every such curve was filed as active; inconclusive = small, poorly fitted or top-dose-only effect, or effect the other way, or a change in a side signal; inactive = no such curve, though single readings can be large or run the other way; the % refers to the polarisation; note: potency is the fitted concentration of half-maximal effect; % is set by controls: 0 for no effect and ±100 for the full control effect
A-T KAP1 phos: potential ataxia-telangiectasia treatments restoring KAP-1 phosphorylation. F2112 A-T fibroblasts, KAP-1 phosphorylation AlphaLISA; neocarzinostatin DNA damage 30 min before lysis. Potency, µM (top dose mostly 57.5 µM), for the others: at the top dose activation, most hits filed as activators. 320,000 compounds, 0.19% hits. AID 485349; note: potency is the fitted concentration of half-maximal effect; % of control where 0% means no effect; nearly all actives have a fitted effect of over 45% in size
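hTERT-immortalized A-T patient fibroblasts (F2112), 500 cells/well in OPTI-MEM, 1% FBS, got compounds for 60 min, then NCS for 30 min at 37C. Lysates were then assayed for phospho-KAP-1 by AlphaLISA (anti-pKAP1 donor, anti-KAP1 acceptor beads), 6 hr at 25C.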
pAkt inh: blocks phosphorylation of Akt. Neuro2A IGF-stimulated pAkt S473 HTRF, 20 min; stronger effect = lower value. activity change, % for hits at 50 µM. 360,000 compounds, 0.32% hits. AID 651550; in the data active = activity change below about -80%; inconclusive = mostly about -51% to -80%; note: % is set by controls: 0 for no effect and ±100 for the full control effect
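Neuro2A cells (4,500/well, DMEM with 0.5% FBS) were treated with compound at a single 50 µM final concentration, stimulated with 6 nM IGF for 20 min at 37 °C, and lysed. Phospho-Akt Ser473 was read by HTRF as 665/615 ratio ×10^4.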
N370S GC: inhibitors or activators of N370S glucocerebrosidase for Gaucher disease; N370S GC spleen homogenate, 4MU-glucoside fluorescence; Potency, µM (doses to about 59.4 µM), inactives show at the highest dose activity change, negative = inhibition, actives largely listed as inhibitors; 330,000 compounds, 0.092% hits; AID 2101;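 note: potency is the fitted concentration of half-maximal effect; 0% = full enzyme activity and -100% = no enzyme basal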
TrxR1 substrate: rat thioredoxin reductase 1 substrate activity | Potency, µM (highest dose often 114 µM), inactives show at the highest dose activity change, negative = substrate turnover | purified TrxR1 substrate turnover, NADPH consumption readout | O89049 | AID 588456 | 390,000 compounds, 0.01% hits; note: potency is the fitted concentration of half-maximal effect; % is set by controls: 0 for no effect and ±100 for the full control effect; nearly all actives have a fitted effect of over 50% in size
Target sequence (O89049 whole entry, looked up): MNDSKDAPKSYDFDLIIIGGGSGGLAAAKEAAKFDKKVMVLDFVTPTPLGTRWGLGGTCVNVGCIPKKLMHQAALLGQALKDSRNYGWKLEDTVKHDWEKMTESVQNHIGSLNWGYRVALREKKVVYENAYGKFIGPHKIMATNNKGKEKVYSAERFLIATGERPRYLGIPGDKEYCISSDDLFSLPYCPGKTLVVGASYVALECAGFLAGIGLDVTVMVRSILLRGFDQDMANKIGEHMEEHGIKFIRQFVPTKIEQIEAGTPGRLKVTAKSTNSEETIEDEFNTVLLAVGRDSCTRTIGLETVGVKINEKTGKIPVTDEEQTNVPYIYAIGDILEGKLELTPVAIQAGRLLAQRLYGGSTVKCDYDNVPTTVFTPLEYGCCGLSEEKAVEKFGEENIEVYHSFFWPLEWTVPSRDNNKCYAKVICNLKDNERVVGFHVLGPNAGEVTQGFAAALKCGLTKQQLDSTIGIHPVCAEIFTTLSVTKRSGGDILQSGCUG
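Rat TrxR1, dispensed at 90 nM, was prereduced with 400 uM NADPH (final) for 5 min at ~22 deg C, then incubated with compound 15 min before 400 uM selenite. A first-read NADPH fluorescence drop versus no-compound background flagged substrates.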
TrxR1 inh: rat TrxR1 inhibition | O89049 | recombinant rTrxR1, NADPH fluorescence consumption, selenite substrate | Potency, µM (series often up to 114 µM), for inactives: at the highest dose activity change, negative = inhibition, hits mostly inhibitors | 390,000 compounds, 1% hits; note: potency is the fitted concentration of half-maximal effect; % is set by controls: 0 for no effect and ±100 for the full control effect; nearly all actives have a fitted effect of over 65% in size
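Rat TrxR1 (90 nM in the dispensed reagent) was pre-reduced with 400 uM NADPH for 5 min at room temperature, then incubated with compound for 15 min. After 400 uM selenite was added, NADPH fluorescence (Ex 340/Em 450 nm) was followed for 8 min.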
* hit, by the source's call; i = inactive; ? = inconclusive; · = no result given; [ ] = another dose, or the depositor's remark. Hits are enriched below; roughly 1.4% of the tested compounds scored in any of these assays. Unless noted, calls come from the whole dose curve; as a rule, active = well fitted curve in the direction sought with a large enough effect; inconclusive = small, poorly fitted or top-dose-only effect, or another doubt; inactive = no such curve, though single readings can be large; an effect the other way counts as inactive or inconclusive.

SMILES	Pin1 inhibitor	A-T KAP1 phos	pAkt inh	N370S GC	TrxR1 substrate	TrxR1 inh
COc1cc(CCC(=O)OCC(=O)N2CCc3ccccc32)cc(OC)c1OC	-8%	8.9µM*	i	20%	3%	17%
COc1ccc2ncnc(NCC3CCCO3)c2c1-c1ccc2c(c1)OCO2 (stereo not given)	-21%	·	·	·	·	·
Cc1noc(NS(=O)(=O)c2ccc(NC(=O)c3ccoc3C)cc2)c1C	?	-2%	i	2%	-6%	28µM*
Cc1occc1C(=O)NCc1ccccc1F	-9%	-1%	i	-3%	9%	10µM*
Fc1ccccc1COc1ccc(/C=N/n2cnnc2)cc1	-7%	12%	i	-19%	-11%	-5%
COc1cc(C)c(Cl)cc1S(=O)(=O)N1CCCC1	-9%	1%	i	10%	-1%[57.1 µM]	1%[57.1 µM]
O=C1C[C@H](c2ccccc2Cl)N1S(=O)(=O)c1ccccc1[N+](=O)[O-]	-3%	·	·	3%	1%	0%
C/C=C\C=C/C(=O)Nc1cccc(C2=NOC3(C2)C[C@@H](C(N)=O)N(C(=O)/C=C/CC)C3)c1 (stereo not given in full)	?	?	i	-8%	0%	16µM*
Cc1cc(C)cc(NC(=O)CN(C)S(=O)(=O)c2cnc[nH]2)c1	0%	-1%	-116%*	-7%	-2%	-3%
C/C(=N\NC(=O)CCCC(=O)O)c1c(-c2ccccc2)c2cc(Cl)ccc2[nH]c1=O	0%	3.5µM*	i	13%	0%	5%
Cc1cccc(N=C2NC(=O)/C(=C/C=C/c3ccco3)S2)c1C	?	-19%	i	7%	-16%	?
O=C(CCS(=O)(=O)c1ccc(Br)cc1)Nc1ccccn1	-2%	6%	i	3%	0%	45µM*
Cc1ccc2oc3c(c(=O)c2c1)C(c1cccc(O)c1)N(Cc1ccccc1Cl)C3=O (stereo not given)	-9%	·	·	·	0%	4%
Cc1ccc(CCNC(=O)C2CC(c3cccc(F)c3)=NO2)cc1 (stereo not given)	-2%	14µM*	i	9%	6%[57.1 µM]	8%[57.1 µM]
CCOC(=O)c1c(C)[nH]c(C)c1C(=O)COC(=O)/C=C/c1ccc(OC)cc1	-5%	-9%	i	-5%	-10%	0%
COC(=O)[C@@H]1[C@H]2SC(C)(C)[C@H](C(=O)OC)N2C(=O)N1Cc1cc2ccccc2n1S(=O)(=O)c1ccccc1	·	·	·	·	-8%	12%
CCc1cccc(C)c1NC(=O)Cn1cc2c(n1)CCCCC2	-9%	·	·	·	2%	11%
O=C(CCCN1C(=O)S/C(=C/C=C/c2ccccc2)C1=O)Nc1ccc(C(=O)O)cc1	?	26%	i	-16%	-5%	79µM*
Cc1c(NC(=O)c2cc(-n3cnnc3)ccc2Cl)cccc1-c1nc2ccccc2s1	3%	9%	-88%*	-5%	4%[57.1 µM]	4%[57.1 µM]
C[C@H](CO)N1C[C@H](C)[C@@H](CN(C)C(=O)Nc2ccccc2)Oc2c(NC(=O)c3ccncc3)cccc2C1=O	-1%	1%	i	·	8%	0%
Cc1c(C(c2cc(O)ccc2O)c2c(C)n(C)n(-c3ccccc3)c2=O)c(=O)n(-c2ccccc2)n1C	0%	·	i	·	0%	71µM*
COc1ccc(C2Nc3ccccc3C(=O)N2Cc2ccccc2)cc1COc1ccc(C#N)cc1 (stereo not given)	15%	·	·	·	·	·
CCOc1cc(CNc2ccc(O)cc2)cc(Br)c1OCc1ccccc1	-1%	·	·	·	-3%	-1%
Cc1ccc(OCCn2c(CCCO)nc3ccccc32)cc1	?	·	-106%*	-22%	-7%[57.1 µM]	-5%[57.1 µM]
CCOC(=O)CNC(=O)CNC(=O)c1ccc(OC)cc1	1%	-5%	-108%*	-6%	-11%	-7%
SMILES	Pin1 inhibitor	A-T KAP1 phos	pAkt inh	N370S GC	TrxR1 substrate	TrxR1 inh
O=C1NC(=O)/C(=C/c2ccc3c(c2)OC(F)(F)O3)S1	·	·	·	·	-3%[57.1 µM]	-8%[57.1 µM]
O=C(CN(Cc1ccccc1)C(=O)CCl)c1cccc(Br)c1	-6%	15%	i	?	-5%	14µM*
Cn1cc(CNC(=O)Nc2ccc3c(c2)OCO3)cn1	-2%	-1%	-106%*	6%	9%[57.1 µM]	15%[57.1 µM]
c1coc(-c2nc3cc4ccccc4cc3nc2-c2ccco2)c1	?	·	·	·	-6%	4.5µM*
COc1ccc2c(=O)c3c(=O)n(Cc4ccco4)c(-c4ccco4)nc3oc2c1	?	6%	i	3%	-2%	14µM*
Oc1ccc(NC(=S)Nc2ccccc2)cc1	0%	8%	i	?	16%[57.1 µM]	-7%[57.1 µM]
